Test results published in PubChem BioAssay AID1159580 (chemical genetic matrix, 2015).
Hit rate of the full screen: of about 5,500 compounds, about 2,000 (36%) were called active. About 18% were inconclusive and are not listed. No stated cut-off is given here; in the data, active means normalized growth mostly below about 0.91 (no sharp cut-off); inconclusive means no clear call, values can overlap the other calls; inactive means mostly above about 0.92. The list shows a part of the results.

Assay: chemical genetic growth profiling, strain panel (AID 1159580);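 further: tested at 20 µM; growth read once vehicle control cultures reached saturation at 30 °C; 1 = growth at the plate median or of vehicle wells; lower values mean less growth of the strain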
Conditions: S. cerevisiae deletion strains, growth OD

Measured: normalized growth

O=c1ccc2c(O)c3ccoc3cc2o1
inactive: locus YAL021C, strain ccr4, hits give low values 0.992 | locus YAL026C, strain drs2, hits give low values 0.974 | locus YAL030W, strain snc1, hits give low values 0.989 | locus YBL061C, strain skt5, hits give low values 0.982 | locus YBR009C, strain hhf1, hits give low values 0.977 | locus YBR023C, strain chs3, hits give low values 0.987 | locus YBR171W, strain sec66, hits give low values 0.983 | locus YBR231C, strain swc5, hits give low values 0.989 | locus YBR279W, strain paf1, hits give low values 0.984 | locus YCL011C, strain gbp2, hits give low values 0.989 | locus YCL016C, strain dcc1, hits give low values 0.986 | locus YCL069W, strain vba3, hits give low values 0.98 | locus YCR088W, strain abp1, hits give low values 0.967 | locus YDL005C, strain med2, hits give low values 0.986 | locus YDL040C, strain nat1, hits give low values 0.99 | locus YDR001C, strain nth1, hits give low values 0.977 | locus YDR069C, strain doa4, hits give low values 0.986 | locus YDR137W, strain rgp1, hits give low values 1.01 | locus YDR159W, strain sac3, hits give low values 0.997 | locus YDR195W, strain ref2 0.957 | locus YDR297W, strain sur2, hits give low values 0.987 | locus YDR334W, strain swr1, hits give low values 0.947 | locus YDR335W, strain msn5, hits give low values 0.994 | locus YDR392W, strain spt3, hits give low values 0.98 | locus YEL003W, strain gim4, hits give low values 0.984 | locus YEL037C, strain rad23, hits give low values 0.984 | locus YEL061C, strain CIN8 (second series), hits give low values 0.965 | locus YER015W, strain faa2, hits give low values 0.993 | locus YER016W, strain bim1, hits give low values 0.994 | locus YER111C, strain swi4, hits give low values 0.995 | locus YER155C, strain BEM2 (second series), hits give low values 0.997 | locus YFR010W, strain ubp6, hits give low values 0.968 | locus YGL167C, strain pmr1, hits give low values 0.986 | locus YGL173C, strain kem1, hits give low values 0.992 | locus YGL227W, strain vid30, hits give low values 0.981 | locus YGL240W, strain doc1, hits give low values 0.99 | locus YGL253W, strain hxk2, hits give low values 0.997 | locus YHR013C, strain ard1, hits give low values 0.956 | locus YHR027C, strain rpn1, hits give low values 0.998 | locus YHR030C, strain SLT2, hits give low values 0.997 | locus YHR079C, strain IRE1, hits give low values 0.985 | locus YHR142W, strain chs7, hits give low values 0.975 | locus YJL092W, strain hpr5, hits give low values 0.983 | locus YJL095W, strain BCK1 (second series), hits give low values 0.972 | locus YJL095W, strain BCK1, hits give low values 0.991 | locus YJL115W, strain asf1, hits give low values 0.965 | locus YJL129C, strain trk1, hits give low values 0.978 | locus YJL154C, strain vps35, hits give low values 0.966 | locus YJL164C, strain tpk1, hits give low values 0.992 | locus YJL166W, strain qcr8, hits give low values 0.963 | locus YJL187C, strain SWE1, hits give low values 0.988 | locus YJR066W, strain TOR1, hits give low values 0.935 | locus YKL160W, strain elf1, hits give low values 0.993 | locus YKR026C, strain gcn3, hits give low values 0.986 | locus YKR091W, strain srl3, hits give low values 0.984 | locus YLL001W, strain dnm1, hits give low values 0.982 | locus YLL026W, hits give low values 0.993 | locus YLL041C, strain sdh2, hits give low values 0.981 | locus YLR027C, strain aat2, hits give low values 0.976 | locus YLR113W, strain HOG1, hits give low values 1 | locus YLR221C, strain rsa3, hits give low values 0.984 | locus YLR258W, strain gsy2, hits give low values 0.987 | locus YLR262C, strain YPT6 (second series), hits give low values 1.01 | locus YLR320W, strain mms22, hits give low values 1.01 | locus YLR342W, strain FKS1, hits give low values 0.984 | locus YLR357W, strain rsc2, hits give low values 0.975 | locus YLR370C, strain arc18, hits give low values 0.984 | locus YLR384C, strain iki3, hits give low values 0.992 | locus YML120C, strain ndi1, hits give low values 0.97 | locus YMR058W, strain fet3, hits give low values 0.98 | locus YMR125W, strain sto1, hits give low values 0.983 | locus YMR129W, hits give low values 0.976 | locus YMR205C, strain PFK2, hits give low values 0.975 | locus YMR231W, strain pep5, hits give low values 0.981 | locus YNL071W, strain lat1, hits give low values 0.979 | locus YNL183C, strain NPR1, hits give low values 0.944 | locus YNL209W, strain ssb2, hits give low values 0.975 | locus YNL248C, strain rpa49, hits give low values 0.941 | locus YNL322C, strain KRE1 (second series), hits give low values 0.984 | locus YNR049C, strain mso1, hits give low values 0.996 | locus YOR001W, strain rrp6, hits give low values 0.975 | locus YOR070C, strain gyp1, hits give low values 0.992 | locus YOR080W, strain dia2, hits give low values 0.987 | locus YOR083W, strain WHI5, hits give low values 0.989 | locus YOR106W, strain vam3, hits give low values 0.977 | locus YOR231W, strain MKK1, hits give low values 0.996 | locus YOR265W, strain rbl2, hits give low values 0.973 | locus YOR270C, strain vph1, hits give low values 0.904 | locus YOR290C, strain snf2, hits give low values 0.991 | locus YPL051W, strain arl3, hits give low values 1.01 | locus YPL078C, strain atp4, hits give low values 0.974 | locus YPL106C, strain sse1, hits give low values 0.978 | locus YPL240C, strain hsp82, hits give low values 0.983 | locus YPL256C, strain CLN2, hits give low values 0.978
